From PubChem BioAssay AID618 (Sanford-Burnham Center for Chemical Genomics, 2007)
The campaign covered roughly 87,000 compounds. About 540 (0.62%) were called active. No rule for the calls is given here. The sample as a whole holds a higher share of actives than the screen did. Measured potencies and affinities stand elsewhere.

Test: inhibitors of MT1-MMP promoter transcription, cell-based, luciferase reporter, luminescence (AID 618);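 also: actives suppress MT1-MMP promoter-driven transcription so potencies describe inhibitors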
Conditions: MT1-MMP promoter luciferase reporter cells

Compound	outcome
Cc1cc(C)n2nc(S(=O)(=O)NC3CCCCC3)nc2n1	inactive
CN1/C(=C/C2CC(=O)N(c3cccc4ccccc34)C2=O)C(C)(C)c2ccccc21 (stereo not given)	inactive
Cn1c(=N)n(CC(=O)O)c2ccccc21	inactive
O=C(CSc1nc2ccccc2s1)CSc1nc2ccccc2s1	inactive
CCC(C)(C)n1nnnc1C(c1ccc2ncccc2c1)N1CCN2CCCC2C1 (stereo not given)	inactive
CC1=CC(C)(C)N(S(=O)(=O)c2ccc(F)cc2)c2ccccc21	inactive
CC(C)C(=O)N1CCc2cc(-c3csc(N)n3)ccc21	inactive
CCOc1cc(OCC)cc(C(=O)O)c1	inactive
Cc1cc(S(=O)(=O)Nc2ccc(N(C)C)cc2)c(C)s1	inactive
Cc1cnc(NC(=O)COc2cccc3c2OC(C)(C)C3)s1	inactive
COc1cc(C(=O)N2CCN(c3cccc(C)c3C)CC2)cc(OC)c1OC	active
CCC1=C2CC[C@H]3C(=O)N(CC(=O)OC)C(=O)[C@H]3[C@H]2[C@@]2(Cc3ccccc3)C(=NCCc3c[nH]c4ccccc34)OC(=O)N2C1=O	inactive
Cc1cc(NC(=O)c2ccc(Cl)cc2)no1	inactive
COCC(C)n1c(C)cc(C(=O)CSc2ccc(NC(C)=O)cc2)c1C (stereo not given)	inactive
CCCCCc1ccc(-c2ccc(=O)[nH]n2)cc1	inactive
CCN1CC=C2C(C#N)=C(N)C(C#N)(C#N)[C@H](c3ccoc3)[C@H]2C1	inactive
COc1ccc(C(=O)Nc2ccccn2)cc1	inactive
CN(C(=O)c1ccco1)c1nnc(C23CC4CC(CC(C4)C2)C3)s1	inactive
COC(=O)CSc1nnc(Cc2ccccc2)n1-c1ccc(C)cc1	inactive
CCOC(=O)C1CCCN(c2ncnc3c2[nH]c2cccc(OC)c23)C1 (stereo not given)	inactive
Nc1ccc2oc(-c3ccccc3Cl)nc2c1	active
CCOC(=O)N1CCN(c2nc(-c3ccc(OC)cc3)no2)CC1	inactive
COc1ccc(C)cc1NC(=O)c1ccc(N(C)S(C)(=O)=O)cc1	inactive
Cc1ccc(C(=O)Nc2cc(Cl)ccc2N2CCCCC2)s1	inactive

Compound	outcome
O=C(Oc1ccc2ccccc2c1)c1ccccc1	inactive
O=C(Cc1ccc(F)cc1)NCCc1ccccc1	inactive
CCCCn1c(C(C)NC(=O)c2cccs2)nc2ccccc21 (stereo not given)	inactive
COc1ccc(-c2n[nH]c(C)c2-c2cc(OC)ccc2O)cc1	inactive
Nc1nc(-c2cccc(Br)c2)cs1	inactive
CCOC(=O)C(C)Oc1cccc2c(=O)n(CC(=O)NCc3ccco3)ccc12 (stereo not given)	active
COc1ccc(NC(=O)NC(C)(C(F)(F)F)C(F)(F)F)cc1	inactive
CSc1cc(-c2ccccc2)n(Cc2ccc(Cl)cc2Cl)c(=O)c1C#N	inactive
Cc1ccc2nc(NC(=O)c3cccs3)sc2c1	active
Cc1ccc(-c2nc(=S)c3c(n2CC2CCCO2)CC(C)(C)OC3)cc1 (stereo not given)	inactive
COc1ccc(NC(=O)CCn2nnc(-c3ccc(C)cc3)n2)cc1OC	inactive
CC(=O)Nc1ccc(OCC(=O)c2ccc(C)cc2C)cc1	inactive
Cc1cnc(NC(=O)COc2ccccc2)s1	inactive
CC(=O)NC1CC2CCCC(C1)N2C(=O)Nc1ccccc1 (stereo not given)	inactive
O=C(CCCSc1nnc(-c2cccs2)n1CC1CCCO1)c1ccccc1 (stereo not given)	inactive
Cc1ccc(S(=O)(=O)N2CCN(C(=O)N3CCOCC3)C2c2ccc(N(C)C)cc2)cc1 (stereo not given)	inactive
Cc1csc(-c2coc3cc(O)cc(C)c3c2=O)n1	inactive
Nc1cccc(-c2nc3ccccc3s2)c1	inactive
CCOC(=O)Nc1sc(C(=O)N(CC)CC)c(C)c1C(=O)OCC	inactive
CCSc1nnc(NC(=O)CSc2nc3c(c(=O)n2C)SC(C)C3)s1 (stereo not given)	inactive
COc1ccc(-c2nnn(CCC(=O)O)n2)cc1	inactive
O=C1COc2ccc(C(=O)COC(=O)Cn3cnc4ccccc43)cc2N1	inactive
Cc1ccc(CN(c2ccc(C(=O)NCc3ccccn3)cc2)S(C)(=O)=O)cc1	inactive
c1ccc(-c2noc(-c3cccc4ccccc34)n2)nc1	active

Compound	outcome
COc1cccc(-c2cc(C(F)(F)F)n3nc(N)nc3n2)c1	inactive
NS(=O)(=O)c1ccc(CNC(=O)C2CCCCC2)cc1	inactive
Fc1ccc(Cn2c(-c3cscn3)nc3ccccc32)c(Cl)c1	inactive
CCOc1ccccc1NC(=O)Cn1nnc(C(=O)NCc2ccco2)c1N	inactive
CCOC(=O)c1cc(C)sc1NC(=O)CCC(=O)O	inactive
c1ccc(-c2nnc(-c3ccccn3)nc2NC2CCCCC2)cc1	active
COc1ccc2sc(NC(=O)c3ccco3)nc2c1	active
O=S(=O)(NCCOCC(F)(F)C(F)F)c1ccc2oc3ccccc3c2c1	inactive
CCOC(=O)c1ccc2nc3c(cc2c1)CCS3	inactive
O=C(CCl)Nc1cc(-c2ccccc2)nn1-c1ccccc1	active
CC(=O)c1ccc(N=Cc2c(O)n(-c3cc(Cl)ccc3N3CCOCC3)c(=O)c3ccccc23)cc1	inactive
Cc1occc1-c1nc(-c2ccccn2)no1	inactive
COc1ccc(-c2cn3c(n2)CCC3)cc1	inactive
Cc1nnc(SCc2cnc(-c3ccc(C(C)C)cc3)s2)n1C	active
O=C(CC(=O)c1cc(Cl)ccc1O)c1ccccc1	inactive
O=C(Nc1ccc(N2CCOCC2)c(Cl)c1)c1ccco1	inactive
CCn1cc(C(=O)N2CCCC2)c(=O)c2cc(S(=O)(=O)N(C)C)ccc21	inactive
COc1ccc(-n2nnnc2SCC(=O)NCCc2ccc(OC)c(OC)c2)cc1	inactive
COc1ccc2[nH]c3nc(SCc4nnc(-c5ccccc5)o4)nnc3c2c1	inactive
CC1(CCc2ccccc2)NC(=O)N(Cc2nnc(-c3ccccc3Br)o2)C1=O (stereo not given)	inactive
Cc1ccc(NC(=O)Cc2cn3ccsc3n2)nc1	inactive
COc1ccc(Cl)cc1S(=O)(=O)N1CCN(C(=O)c2cc(OC)c(OC)c(OC)c2)CC1	inactive
Cn1ncc(N=Cc2ccc([N+](=O)[O-])cc2)c1C(=O)N1CCOCC1	inactive
CCCNC(=O)c1oc2ccc3c(c2c1C)C(=O)CC(C)(C)O3	inactive

Compound	outcome
COC(=O)CCn1nnc(-c2ccc(C)cc2)n1	inactive
CCOC(=O)c1cc(C(=O)OCC)cc(-n2cc(O)c(C(=O)OCC)n2)c1	inactive
CCOC(=O)C1=NN(c2ccc(OC)cc2)C(c2ccccc2)CC1=O (stereo not given)	inactive
Nc1nc2ccc(-c3nc4ccccc4o3)cc2s1	inactive
CCOC(=O)c1[nH]c(C)c(C(=O)Nc2ccccc2C)c1C	active
CC1=CC(C)(C)Nc2ccc(OC(=O)c3cccnc3)cc21	inactive
COc1cc2c(cc1OC)C1Cc3ccc(OC)c(OC)c3CN1CC2 (stereo not given)	inactive
Cc1ccc(C(=O)c2c(C)oc3c2C(=O)C(=O)c2ccccc2-3)cc1	inactive
O=C(c1ccco1)N1c2ccccc2Sc2ccccc21	inactive
CCOC(=O)c1nn(-c2ccc3c(c2)CCN3C(C)=O)cc1O	active
O=C(O)c1ccccc1NC(=O)C1CCCO1 (stereo not given)	inactive
Cc1nnc2sc(-c3ccc(NC(=O)c4cccnc4)cc3)nn12	inactive
c1ccc2sc(-c3ccc4c(c3)OCO4)nc2c1	inactive
CSc1sc(C(=O)O)c2c1C(=O)CCC2	inactive
Clc1ccc2c(c1)C1OCCC1C(c1ccco1)N2 (stereo not given)	inactive
COc1ccc(-c2cc3nc(C)cc(NCCO)n3n2)cc1	inactive
C=CCNc1sc(C(=O)c2ccc(Br)s2)c(N)c1C#N	inactive
CCOC(=O)C(C(=O)OCC)=C1OC(=O)c2ccccc21	inactive
c1ccc(Sc2ncnc3c2oc2ccccc23)cc1	inactive
c1ccc(-c2noc(-c3cccc4ccccc34)n2)cc1	inactive
O=C(N/N=C/C=C/c1ccccc1)c1ccccc1Br	inactive
Cc1nnc(SCC(=O)Nc2cc(C(F)(F)F)ccc2N2CCOCC2)o1	inactive
CCn1ncc(Br)c1C(=O)Nc1ccc(Cl)cn1	inactive
CCC(=O)Nc1ccc(NC(=O)c2cccc(OC)c2)nc1	inactive

Compound	outcome
COc1ccc(S(=O)(=O)n2nc(-c3cc(OC)c(OC)c(OC)c3)cc2N)cc1OC	inactive
FC(F)(F)c1cc(-c2ccco2)nc(-n2nnc3ccccc32)n1	inactive
c1c2c(cc3sc(N4CCCCC4)nc13)OCCO2	active
Cc1ccnc(SCC(=O)N2CCN(c3ccccc3)CC2)n1	inactive
O=C(NCc1ccco1)C(c1ccccc1)N(C(=O)Cc1cccs1)c1ccccc1 (stereo not given)	inactive
c1ccc(C2C3=C(CCCC3)Nc3ncnn32)cc1 (stereo not given)	inactive
Brc1ccc(-c2ncc(-c3ccccc3)cn2)cc1	inactive
COc1ccc(NS(=O)(=O)c2cc(C)ccc2C)cc1	inactive
COc1ccccc1N1CCN(C(=O)CN(c2cc(C)cc(C)c2)S(C)(=O)=O)CC1	inactive
CCOC(=O)c1c(C)[nH]c(C(=O)Nc2ccc3c(c2)OCO3)c1C	inactive
COc1ccc(C(=O)Nn2c(SCC(=O)c3ccccc3)nc3ccccc3c2=O)cc1	inactive
O=C(Nc1nc2c(s1)CCCC2)c1ccc(Br)o1	inactive
CC(CN1CCOCC1)C(=O)c1ccccc1 (stereo not given)	inactive
COC(=O)c1ccc(Oc2cc(C)nc(SC)n2)cc1	inactive
O=C(C1CCCCC1)N(Cc1ccccc1)c1ccccn1	inactive
COC(=O)c1sc(S(=O)(=O)N2CCCCC2)c(C(=O)OC)c1C	inactive
CCCC1=Nc2cc(C(=O)NCCCOCC)ccc2Sc2ccccc21	active
Cc1nnc(NCCc2ccccc2)[nH]c1=O	inactive
Cc1cccc(OCC(=O)Nc2ccc3c(c2)OCO3)c1C	inactive
COc1ccc(Nc2cc(C)nc(-n3nc(C)cc3C)n2)cc1	active
Cc1onc(-c2c(F)cccc2Cl)c1C(=O)NCCCN1CCOCC1	inactive
CN(C)CC(C(=O)c1ccccc1)c1ccccc1 (stereo not given)	active
Cc1ccc(C)c(OCCCCn2ccnc2)c1	inactive
CCCCc1ccc(-c2nc(N)n[nH]2)cc1	inactive
